The supplement of paper PMC10981050
Values joined by “and” are separate entries in the source; they are usually repeats but may differ in a detail not shown here. Equal entries are not always repeated. Structures can show the parent of a compound that is named as a salt.

Key:
Assay in all cases: cell viability relative to vehicle control; higher = less cytotoxic
Conditions in all cases: 10 µM
[1] = tested on: K562
Summary of the method: (§1)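 Four leukaemia lines, as CRISPR-edited mutant clones and isogenic wild-type clones, were tested against Selleck bioactive, kinase and epigenetic probe libraries after removal of identity-inconsistent compounds. Cells were exposed to a single 10 µM dose for 48 h, and CellTiter-Glo luminescence was then read. Viability was calculated relative to the on-plate vehicle control.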

[2] = tested on: MARIMO
Summary of the method: as §1

[3] = tested on: MOLM14
Summary of the method: as §1

[4] = tested on: OCI-AML2
Summary of the method: as §1

O=c1[nH]c2ccccc2o1 [2-Benzoxazolinone]
cell viability ([1]; SRSF2 genotype: SRSF2 P95H/wt): 100% and 89.3%
cell viability ([1]; SRSF2 genotype: SRSF2 wt/wt): 96.7%
cell viability ([2]; SRSF2 genotype: SRSF2 P95H/wt): 97.2%
cell viability ([2]; SRSF2 genotype: SRSF2 wt/wt): 102%
cell viability ([3]; SRSF2 genotype: SRSF2 P95H/wt): 98.4%
cell viability ([3]; SRSF2 genotype: SRSF2 wt/wt): 104%
cell viability ([4]; SRSF2 genotype: P95H/wt): 91.5%
cell viability ([4]; SRSF2 genotype: wt/wt): 94.2%

CC[C@@H](C(N)=O)N1CCCC1=O [Levetiracetam]
cell viability ([1]; SRSF2 genotype: SRSF2 P95H/wt): 110% and 104%
cell viability ([1]; SRSF2 genotype: SRSF2 wt/wt): 102%
cell viability ([2]; SRSF2 genotype: SRSF2 P95H/wt): 102%
cell viability ([2]; SRSF2 genotype: SRSF2 wt/wt): 109%
cell viability ([3]; SRSF2 genotype: SRSF2 P95H/wt): 101%
cell viability ([3]; SRSF2 genotype: SRSF2 wt/wt): 108%
cell viability ([4]; SRSF2 genotype: P95H/wt): 106%
cell viability ([4]; SRSF2 genotype: wt/wt): 106%

CN1[C@@H]2CC[C@H]1C[C@@H](OC(=O)C(CO)c1ccccc1)C2 (stereo not given in full) [Atropine sulfate monohydrate]
cell viability ([1]; SRSF2 genotype: SRSF2 P95H/wt): 93.4% and 94.7%
cell viability ([1]; SRSF2 genotype: SRSF2 wt/wt): 100%
cell viability ([2]; SRSF2 genotype: SRSF2 P95H/wt): 104%
cell viability ([2]; SRSF2 genotype: SRSF2 wt/wt): 112%
cell viability ([3]; SRSF2 genotype: SRSF2 P95H/wt): 100%
cell viability ([3]; SRSF2 genotype: SRSF2 wt/wt): 105%
cell viability ([4]; SRSF2 genotype: P95H/wt): 100%
cell viability ([4]; SRSF2 genotype: wt/wt): 99.6%

CC(C)NCC(O)c1ccccc1Cl (stereo not given) [Clorprenaline HCL]
cell viability ([1]; SRSF2 genotype: SRSF2 P95H/wt): 98.2% and 96.8%
cell viability ([1]; SRSF2 genotype: SRSF2 wt/wt): 104%
cell viability ([2]; SRSF2 genotype: SRSF2 P95H/wt): 98.2%
cell viability ([2]; SRSF2 genotype: SRSF2 wt/wt): 107%
cell viability ([3]; SRSF2 genotype: SRSF2 P95H/wt): 95.2%
cell viability ([3]; SRSF2 genotype: SRSF2 wt/wt): 101%
cell viability ([4]; SRSF2 genotype: P95H/wt): 108%
cell viability ([4]; SRSF2 genotype: wt/wt): 99.1%

O=P1(NCCCl)OCCCN1CCCl (stereo not given) [Ifosfamide]
cell viability ([1]; SRSF2 genotype: SRSF2 P95H/wt): 98.8% and 105%
cell viability ([1]; SRSF2 genotype: SRSF2 wt/wt): 104%
cell viability ([2]; SRSF2 genotype: SRSF2 P95H/wt): 105%
cell viability ([2]; SRSF2 genotype: SRSF2 wt/wt): 100%
cell viability ([3]; SRSF2 genotype: SRSF2 P95H/wt): 104%
cell viability ([3]; SRSF2 genotype: SRSF2 wt/wt): 101%
cell viability ([4]; SRSF2 genotype: P95H/wt): 111%
cell viability ([4]; SRSF2 genotype: wt/wt): 98%

Cc1c(Cl)c(OCC(=O)N2CCN(C)CC2)nc2sc(C(=O)NC3CC3)c(N)c12
cell viability ([1]; SRSF2 genotype: SRSF2 P95H/wt): 80.2% and 60.3%
cell viability ([1]; SRSF2 genotype: SRSF2 wt/wt): 66%
cell viability ([2]; SRSF2 genotype: SRSF2 P95H/wt): 40.5%
cell viability ([2]; SRSF2 genotype: SRSF2 wt/wt): 30.8%
cell viability ([3]; SRSF2 genotype: SRSF2 P95H/wt): 81.9%
cell viability ([3]; SRSF2 genotype: SRSF2 wt/wt): 51%
cell viability ([4]; SRSF2 genotype: P95H/wt): 27.8%
cell viability ([4]; SRSF2 genotype: wt/wt): 33.5%

CC(C)[C@]12O[C@H]1[C@@H]1O[C@@]13[C@@]1(C)CCC4=C(COC4=O)[C@@H]1C[C@@H]1O[C@@]13C2=O [Triptonide]
cell viability ([1]; SRSF2 genotype: SRSF2 P95H/wt): 5.3% and 13.3%
cell viability ([1]; SRSF2 genotype: SRSF2 wt/wt): 8.48%
cell viability ([2]; SRSF2 genotype: SRSF2 P95H/wt): 12.8%
cell viability ([2]; SRSF2 genotype: SRSF2 wt/wt): 5.79%
cell viability ([3]; SRSF2 genotype: SRSF2 P95H/wt): 2.66%
cell viability ([3]; SRSF2 genotype: SRSF2 wt/wt): 0.71%
cell viability ([4]; SRSF2 genotype: P95H/wt): 5.01%
cell viability ([4]; SRSF2 genotype: wt/wt): 15.2%

C[C@]12CCC(=O)C[C@@H]1CC[C@@H]1[C@@H]2CC[C@]2(C)[C@@H](O)CC[C@@H]12 [Dihydrotestosterone (DHT)]
cell viability ([1]; SRSF2 genotype: SRSF2 P95H/wt): 97% and 97.8%
cell viability ([1]; SRSF2 genotype: SRSF2 wt/wt): 97.7%
cell viability ([2]; SRSF2 genotype: SRSF2 P95H/wt): 95.3%
cell viability ([2]; SRSF2 genotype: SRSF2 wt/wt): 109%
cell viability ([3]; SRSF2 genotype: SRSF2 P95H/wt): 93.9%
cell viability ([3]; SRSF2 genotype: SRSF2 wt/wt): 102%
cell viability ([4]; SRSF2 genotype: P95H/wt): 96.5%
cell viability ([4]; SRSF2 genotype: wt/wt): 101%

C/C=C(\C)C(=O)N[C@@H](c1ccccc1)[C@@H](O)C(=O)O[C@H]1C[C@@]2(O)[C@@H](OC(=O)c3ccccc3)[C@@H]3[C@]4(OC(C)=O)CO[C@@H]4C[C@H](O)[C@@]3(C)C(=O)[C@H](OC(C)=O)C(=C1C)C2(C)C [Cephalomannine]
cell viability ([1]; SRSF2 genotype: SRSF2 P95H/wt): 22.2% and 39.2%
cell viability ([1]; SRSF2 genotype: SRSF2 wt/wt): 31%
cell viability ([2]; SRSF2 genotype: SRSF2 P95H/wt): 7.43%
cell viability ([2]; SRSF2 genotype: SRSF2 wt/wt): 5.47%
cell viability ([3]; SRSF2 genotype: SRSF2 P95H/wt): 9.27%
cell viability ([3]; SRSF2 genotype: SRSF2 wt/wt): 2.7%
cell viability ([4]; SRSF2 genotype: P95H/wt): 7.08%
cell viability ([4]; SRSF2 genotype: wt/wt): 10.9%

CN1C(=O)[C@@]23C[C@]4([C@]56C[C@@]78SS[C@@](CO)(C(=O)N7[C@H]5Nc5ccccc56)N(C)C8=O)c5ccccc5N[C@@H]4N2C(=O)[C@]1(CO)SS3 [Chaetocin]
cell viability ([1]; SRSF2 genotype: SRSF2 P95H/wt): 0.42% and 0.29%
cell viability ([1]; SRSF2 genotype: SRSF2 wt/wt): 0.65%
cell viability ([2]; SRSF2 genotype: SRSF2 P95H/wt): 0.27%
cell viability ([2]; SRSF2 genotype: SRSF2 wt/wt): 0.33%
cell viability ([3]; SRSF2 genotype: SRSF2 P95H/wt): 0.25%
cell viability ([3]; SRSF2 genotype: SRSF2 wt/wt): 0.28%
cell viability ([4]; SRSF2 genotype: P95H/wt): 0.23%
cell viability ([4]; SRSF2 genotype: wt/wt): 0.24%
